Measured values as given in PubChem BioAssay AID1159580 (chemical genetic matrix, 2015).
Several values for one entry are separate records, joined by “and”; a condition that tells them apart may be missing. Equal values may be shown once. Hit rate of the full screen: of about 5,500 compounds, about 2,000 (36%) were called active. Not shown: some 18% with an inconclusive outcome. No stated cut-off is given here; in the data, active means normalized growth mostly below about 0.91 (no sharp cut-off); inconclusive means no clear call, values can overlap the other calls; inactive means mostly above about 0.92. The list shows a part of the results.

Assay: chemical genetic growth profiling, strain panel (AID 1159580);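 further: tested at 20 µM; growth read once vehicle control cultures reached saturation at 30 °C; 1 = growth at the plate median or of vehicle wells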
Conditions: S. cerevisiae deletion strains, growth OD

Measured: normalized growth

CC[C@@H](CO)NC(=O)[C@@H]1C=C2c3cccc4[nH]cc(c34)C[C@H]2N(C)C1
inactive: locus YAL013W, strain DEP1, stronger effect = lower value 0.989 | locus YAL021C, strain ccr4, stronger effect = lower value 1 | locus YAL026C, strain drs2, stronger effect = lower value 0.996 | locus YAL030W, strain snc1, stronger effect = lower value 0.997 | locus YBL061C, strain skt5, stronger effect = lower value 0.999 | locus YBR009C, strain hhf1, stronger effect = lower value 0.992 | locus YBR021W, strain FUR4, stronger effect = lower value 1 | locus YBR023C, strain chs3, stronger effect = lower value 0.997 | locus YBR171W, strain sec66, stronger effect = lower value 0.998 | locus YBR229C, strain ROT2, stronger effect = lower value 0.99 | locus YBR231C, strain swc5, stronger effect = lower value 0.988 | locus YBR279W, strain paf1, stronger effect = lower value 0.996 | locus YCL011C, strain gbp2, stronger effect = lower value 1 | locus YCL016C, strain dcc1, stronger effect = lower value 0.994 | locus YCL029C, strain bik1, stronger effect = lower value 0.984 | locus YCL069W, strain vba3, stronger effect = lower value 1 | locus YCR088W, strain abp1, stronger effect = lower value 0.998 | locus YDL005C, strain med2, stronger effect = lower value 1 | locus YDL035C, strain GPR1, stronger effect = lower value 1 | locus YDL040C, strain nat1, stronger effect = lower value 0.997 | locus YDL074C, strain BRE1, stronger effect = lower value 1.02 | locus YDL101C, strain DUN1, stronger effect = lower value 0.993 | locus YDL134C, strain PPH21, stronger effect = lower value 0.98 | locus YDL185W, strain tfp1, stronger effect = lower value 0.981 | locus YDL192W, strain arf1, stronger effect = lower value 0.988 | locus YDR001C, strain nth1, stronger effect = lower value 0.998 | locus YDR069C, strain doa4, stronger effect = lower value 0.995 | locus YDR101C, strain arx1, stronger effect = lower value 0.995 | locus YDR137W, strain rgp1, stronger effect = lower value 0.995 | locus YDR150W, strain NUM1, stronger effect = lower value 1 | locus YDR159W, strain sac3, stronger effect = lower value 0.992 | locus YDR162C, strain NBP2, stronger effect = lower value 1.02 | locus YDR195W, strain ref2 0.942 | locus YDR297W, strain sur2, stronger effect = lower value 0.994 | locus YDR318W, strain mcm21, stronger effect = lower value 0.982 | locus YDR334W, strain swr1, stronger effect = lower value 1 | locus YDR335W, strain msn5, stronger effect = lower value 0.999 | locus YDR388W, stronger effect = lower value 0.99 | locus YDR392W, strain spt3, stronger effect = lower value 0.995 | locus YDR502C, strain sam2, stronger effect = lower value 1 | locus YEL003W, strain gim4, stronger effect = lower value 0.998 | locus YEL037C, strain rad23, stronger effect = lower value 1 | locus YEL061C, strain CIN8 (second series), stronger effect = lower value 1 | locus YEL061C, strain CIN8, stronger effect = lower value 0.998 | locus YER015W, strain faa2, stronger effect = lower value 0.99 | locus YER016W, strain bim1, stronger effect = lower value 0.993 | locus YER110C, stronger effect = lower value 0.977 | locus YER111C, strain swi4, stronger effect = lower value 1 | locus YER155C, strain BEM2 (second series), stronger effect = lower value 0.961 | locus YER155C, strain BEM2, stronger effect = lower value 1 | locus YER167W, strain BCK2, stronger effect = lower value 0.974 | locus YFR010W, strain ubp6, stronger effect = lower value 0.985 | locus YGL078C, strain dbp3, stronger effect = lower value 0.998 | locus YGL086W, strain mad1, stronger effect = lower value 0.959 | locus YGL167C, strain pmr1, stronger effect = lower value 1.01 | locus YGL173C, strain kem1, stronger effect = lower value 0.995 | locus YGL227W, strain vid30, stronger effect = lower value 0.991 | locus YGL240W, strain doc1, stronger effect = lower value 0.981 | locus YGL248W, strain PDE1, stronger effect = lower value 0.986 | locus YGL253W, strain hxk2, stronger effect = lower value 1.01 | locus YGR078C, strain PAC10, stronger effect = lower value 0.994 | locus YGR135W, strain pre9, stronger effect = lower value 0.958 | locus YGR229C, strain SMI1, stronger effect = lower value 0.961 | locus YGR252W, strain gcn5, stronger effect = lower value 0.949 | locus YHR013C, strain ard1, stronger effect = lower value 1.02 | locus YHR027C, strain rpn1, stronger effect = lower value 1 | locus YHR030C, strain SLT2, stronger effect = lower value 0.99 and 1.07 | locus YHR079C, strain IRE1 (second series), stronger effect = lower value 0.991 | locus YHR079C, strain IRE1, stronger effect = lower value 1.07 | locus YHR094C, strain hxt1, stronger effect = lower value 0.985 | locus YHR129C, strain ARP1, stronger effect = lower value 0.989 | locus YHR142W, strain chs7, stronger effect = lower value 1.01 | locus YHR200W, strain rpn10, stronger effect = lower value 0.978 | locus YIL066C, strain RNR3, stronger effect = lower value 0.983 | locus YIL073C, strain SPO22, stronger effect = lower value 0.945 | locus YIL125W, strain kgd1, stronger effect = lower value 0.998 | locus YIR030C, strain dcg1, stronger effect = lower value 0.991 | locus YJL092W, strain hpr5, stronger effect = lower value 0.995 | locus YJL095W, strain BCK1 (second series), stronger effect = lower value 0.995 | locus YJL095W, strain BCK1, stronger effect = lower value 0.981 and 1.04 | locus YJL115W, strain asf1, stronger effect = lower value 0.995 | locus YJL129C, strain trk1, stronger effect = lower value 0.999 | locus YJL134W, strain LCB3, stronger effect = lower value 0.992 | locus YJL154C, strain vps35, stronger effect = lower value 0.998 | locus YJL164C, strain tpk1, stronger effect = lower value 0.991 | locus YJL166W, strain qcr8, stronger effect = lower value 0.947 | locus YJL168C, strain set2, stronger effect = lower value 0.984 | locus YJL187C, strain SWE1 (second series), stronger effect = lower value 0.996 | locus YJR043C, strain POL32, stronger effect = lower value 0.975 | locus YJR066W, strain TOR1, stronger effect = lower value 0.999 | locus YJR075W, strain HOC1, stronger effect = lower value 1.02
